Compound activity (PubChem)
Wnt act = Wnt/beta-catenin pathway activators, primary screen, cell-based, plate reader, single point; AID 743398, 2014; Wnt/beta-catenin reporter cell assay, activator; activation, % at 9.35 µM; hit rate 1.2% among 300,000; in the data active = activation above about 30%, passing the limit was not always enough; inconclusive = no clear call, values can overlap the other calls;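 note: 0% = neutral control wells and 100% = positive control wells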
ssDAF12 agonist = S. stercoralis DAF-12 nuclear receptor activators, primary screen, cell-based, luminescence, HEK293, GRIP1 co-expression, lit1-tk-luc; Nuclear hormone receptor DAF-12 (Strongyloides stercoralis); HEK293 ssDAF-12/GRIP1 lit1-tk-luc reporter; % of 3 µM dafachronic acid response; activation, % at 6.8 µM; hit rate 1% among 370,000;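 active = activation above the mean over all tested compounds plus 3 SD, cut at about 0.9% in these data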;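 note: 0% = DMSO-only wells and 100% = 3 µM delta7-dafachronic acid wells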
DAX1 StAR inh = DAX1 (NR0B1) inhibitors on StAR promoter, primary screen, cell-based, luminescence, SF-1 (NR5A1), full-length DAX-1 | HEK293T StAR-luciferase reporter, SF-1/DAX-1 repression relief | inhibition, % at 6.8 µM | hit rate 1.1% among 370,000 | AID 652010, 2013;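 active = inhibition above the mean over all tested compounds plus 3 SD, cut at about 3.6% in these data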;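 note: 0% = DAX-1 cells with DMSO and 100% = cells lacking DAX-1 with DMSO; higher inhibition means more luminescence from relief of DAX-1 repression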
esBAF inh = Bmi1 luciferase reporter increase in mESCs, primary screen, esBAF inhibitor project, mouse ES cells, Bmi1 luciferase knock-in, single point | reporter increase, % at 12.5 µM | hit rate 2% among 350,000 | 24 h; 100% = twice the neutral-well signal | AID 602393, 2012; in the data active = activation above about 40%; inconclusive = no clear call, values can overlap the other calls;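 note: 0% = median of the plate's neutral control wells and 100% = double that signal; a rise in the Bmi1 reporter signal indicates esBAF inhibition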
hgDAF-12 ag = H. glycines DAF-12 receptor agonists, primary screen, cell-based, luminescence, HEK293, GAL4 fusion, UAS-luciferase | HEK293 GAL4-hgDAF12 UAS-luciferase reporter, agonist luminescence; normalized to butyrate control | AID 687014, 2013 | Nuclear hormone receptor DAF-12 (Heterodera glycines), GAL4 fusion | hit rate 1.8% among 370,000 | activation, % at 6.8 µM;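 active = activation above a cutoff set at the mean of all screened compounds plus 3 SD, cut at about 10% in these data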;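 note: 0% = DMSO wells and 100% = sodium butyrate wells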
hcDAF-12 act = H. contortus DAF-12 nuclear receptor activators, primary screen, cell-based, luminescence, HEK293, lit1-tk-luc reporter; hit rate 1.4% among 370,000; activation, % at 6.8 µM; HEK293 hcDAF-12 lit1-tk-luc reporter; 0% DMSO, 100% Δ7-dafachronic acid; AID 652067, 2013;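 active = activation above the mean of all tested compounds plus 3 SD, cut at about 5.5% in these data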;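 note: 100% = response to 3 µM Δ7-dafachronic acid high control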
Active calls of the source: *; ? = inconclusive; nt = no result given. Hits are enriched below; roughly 4.2% of the tested compounds scored in any of these assays.

SMILES | Wnt act | ssDAF12 agonist | DAX1 StAR inh | esBAF inh | hgDAF-12 ag | hcDAF-12 act
Clc1ccc(-c2cnc3ccccc3n2)cc1 | nt | -1 | 1 | nt | 9 | 3
C[C@@H]1CCCCO[C@H](CN(C)C(=O)Cc2ccccc2)[C@H](C)CN([C@H](C)CO)C(=O)c2cc(NS(C)(=O)=O)ccc2O1 | nt | nt | nt | 2 | nt | nt
O=C(OCc1ccccc1)N1CCC2CC1c1cc(-c3ccccc3)ccc12 (configuration not stated) | -2 | -1 | -1 | 8 | 3 | 1
O=C(Nc1ccc(Oc2cccnc2)cc1)c1ccccc1F | 18 | -1 | -1 | 60* | 8 | -1
CCOc1ccc(-c2cn3ccccc3n2)cc1[N+](=O)[O-] | 13 | 0 | 1 | nt | 11* | 1
COc1ccc2cc3cc(C(=O)N4CC(C)CC(C)C4)oc3nc2c1 (configuration not stated) | nt | nt | nt | 58* | nt | nt
COc1cccc(-n2c(Cc3cc(=O)[nH]c(=O)[nH]3)nnc2SCC(=O)N2CCCCCC2)c1 | 2 | 0 | 0 | -6 | -3 | 6.3*
COc1ccc2oc(C(=O)C3CC3)c(N)c2c1 | 4 | -1 | 2 | 67* | 7 | 1
COc1ccccc1C#Cc1ccc([C@H]2[C@H](C#N)N(C(=O)C3CCC3)[C@H]2CO)cc1 | nt | nt | nt | -4 | nt | nt
COc1ccc(C2=NN(CN3C(=O)C(=O)c4ccccc43)C(c3ccc(OC)cc3)C2)cc1 (configuration not stated) | 54* | -1 | 0 | nt | 11* | 1
Cc1ccccc1S(=O)(=O)N[C@H]1CC[C@H](CCn2cc(Cc3ccccc3)nn2)O[C@H]1CO | nt | nt | nt | 0 | nt | nt
CC(=O)Nc1ccccc1C(=O)C(=O)Nc1ccccc1 | 3 | 0 | 0 | 35* | 2 | 1
CC(C)CC#Cc1cnc2c(c1)C(=O)N([C@H](C)CO)C[C@H](C)[C@@H](CN(C)Cc1ccccc1F)O2 | nt | nt | nt | 0 | nt | nt
COc1ccc2oc(C(=O)NC(C)(C)C)c(C)c2c1 | 6 | -1 | 3 | nt | 13* | 1
Cc1ccc(S(=O)(=O)N(C)C[C@H]2Oc3c(NS(=O)(=O)c4ccc(Cl)cc4)cccc3C(=O)N([C@H](C)CO)C[C@H]2C)cc1 | nt | nt | nt | 3 | nt | nt
Cc1cc(C)c2nc(-n3nc(C)cc3N)cc(C)c2c1 | nt | 0 | 1 | nt | 7 | 5.7*
C[C@@H]1CN([C@@H](C)CO)C(=O)c2cc(NS(=O)(=O)c3cn(C)cn3)ccc2O[C@@H](C)CCCCO[C@@H]1CN(C)C(=O)Nc1cccc2ccccc12 | nt | nt | nt | 4 | nt | nt
Cc1ccc(-c2c(C(=O)c3ccccc3)[nH]c(N)c2C(=O)NCCc2c[nH]c3ccccc23)cc1 | -2 | 0 | 2 | nt | 6 | 2
O=C(C[C@@H]1C=C[C@@H](NC(=O)Nc2ccc(F)cc2)[C@H](CO)O1)NCc1cccc(F)c1 | nt | nt | nt | -2 | nt | nt
COc1ccc(-c2cc(C(=O)N3CCCCC3)no2)cc1OC | -4 | -1 | 2 | 59* | 6 | 4
CN(C)CCCNC(=O)CC1C[C@H](C(=O)N2CCCCC2)[C@@]2(CCc3ccccc3)c3[nH]c4ccccc4c3CCN2C1=O (some centres not stated) | -3 | -1 | 3.9* | -3 | 1 | 1
COc1ccc2nc3sc(C(=O)NCCN4CCc5ccccc5C4)cc3cc2c1 | 4 | 0 | 1 | 89* | 12* | 5
COc1ccc(S(=O)(=O)Nc2cc(C)ccn2)cc1 | nt | -1 | 0 | -3 | 0 | 0
CCN(CC)Cc1c(O)ccc2c(=O)c(-c3ccc(Cl)cc3)coc12 | 1 | 0 | -1 | 13 | 2 | -2
COc1ccccc1NC(=S)NNC(=O)c1ccccc1Br | 24 | 1.3* | 2 | nt | 10 | 4
SMILES | Wnt act | ssDAF12 agonist | DAX1 StAR inh | esBAF inh | hgDAF-12 ag | hcDAF-12 act
O=c1[nH]c(N/N=C/c2ccccc2)nc2ccccc12 | nt | 0 | 4 | 4 | 7 | 3
CCOC(=O)/C(C#N)=C(C)/C=C1\Sc2ccccc2N1CC | 17 | -1 | 1 | 67* | 2 | -1
CCOc1ccccc1CNC(=O)c1cn(C)c(=O)c2c1c1ccccc1n2C | 47* | -1 | 0 | -7 | 1 | 0
O=C(Oc1oc(-c2ccco2)nc1C=Nc1ccccc1)c1ccoc1 | -1 | -1 | 2 | 32 | 1 | 1
CCCN(C)C[C@H]1Oc2cc(C#Cc3cccc(F)c3)ccc2S(=O)(=O)N([C@H](C)CO)C[C@@H]1C | nt | nt | nt | 0 | nt | nt
O=C(CNC(=O)c1ccccc1Cl)c1ccccc1 | 14 | 0 | 1 | 28 | 13* | 2
Cc1ccccc1NS(=O)(=O)c1nnc(NC(=O)c2ccc(Br)cc2)s1 | 0 | -1 | 0 | -8 | 0 | 0
Cc1ccc(S(=O)(=O)N(C)C[C@@H]2OCCCC[C@H](C)Oc3ccc(NC(=O)Nc4ccc5c(c4)OCO5)cc3C(=O)N([C@H](C)CO)C[C@H]2C)cc1 | nt | nt | nt | 3 | nt | nt
COc1ccc(NC(=O)Nc2ccc3c(c2)[C@H]2C[C@@H](CC(=O)NCc4ccccn4)O[C@@H](CO)[C@H]2O3)cc1 | nt | nt | nt | -2 | nt | nt
Cc1noc(C)c1NC(=O)N(C)C[C@@H]1Oc2ccc(NC(=O)NC3CCCCC3)cc2CC(=O)N([C@H](C)CO)C[C@@H]1C | nt | nt | nt | 5 | nt | nt
N/C(=N\OC(=O)c1cccs1)c1cccc(Br)c1 | 44* | 0 | 2 | 22 | 9 | 2
C=CCn1c(C)cc(C(=O)COC(=O)c2ccc(N)c([N+](=O)[O-])c2)c1C | 16 | 0 | 2 | nt | 12* | 5
C[C@H](CO)N1C[C@H](C)[C@H](CN(C)Cc2ccc(C(=O)O)cc2)OCCCC[C@H](C)Oc2ccc(NC(=O)CCCN(C)C)cc2C1=O | nt | nt | nt | -7 | nt | nt
COc1ccc(Cl)cc1NS(=O)(=O)c1ccc(OC)c(OC)c1 | nt | -1 | -1 | -8 | -2 | 0
O=S(=O)(Cc1cc(-c2ccc(Cl)cc2)no1)c1ccccc1 | -4 | -1 | 2 | 51* | 7 | 0
O=C(NC1Cc2ccccc2C1)[C@H]1[C@H](CO)[C@H]2Cn3c(ccc(C4=CCCCC4)c3=O)[C@@H]1N2CC1CC1 | nt | nt | nt | 5 | nt | nt
COC(=O)N/N=C(\C)c1ccc(-n2ccnc2)cc1 | 0 | -1 | 1 | nt | -2 | -1
Cc1cccc(NC(=O)COc2ccc(Br)cc2)n1 | nt | 0 | 1 | 7 | 6 | 2
C[C@@H]1CN([C@H](C)CO)C(=O)c2cc(NS(=O)(=O)c3ccccc3)ccc2O[C@@H](C)CCCCO[C@@H]1CN(C)S(=O)(=O)c1cccs1 | nt | nt | nt | 1 | nt | nt
CCOC(=O)C1(C)C=C(Nc2ccc(OC)cc2)C(=O)N1c1ccc(OC)cc1 (configuration not stated) | nt | 0 | 0 | nt | 0 | 0
Oc1ccc2ccccc2c1/C=N/Nc1nnc(-c2ncc[nH]2)c2ccccc12 | nt | -1 | 0 | -57 | -3 | 0
Cc1ccc(C2=NN(C(=O)CCCC(=O)O)C(c3ccco3)C2)cc1 (configuration not stated) | 3 | 1.1* | -1 | nt | 4 | 1
COc1cc(-c2cnc3c(NC=O)cc(-c4ccccc4Cl)cn23)cc(OC)c1OC | -1 | -1 | 4.2* | -29 | -8 | 1
CCN(CC(=O)Nc1ccccc1C(F)(F)F)C(=O)c1ccc2c(=O)n3c(nc2c1)CCC3 | 2 | -1 | 0 | 2 | 2 | -2
NC(=O)c1ccsc1NC(=O)COC(=O)c1c(F)cccc1Cl | 22 | 0 | -1 | 112* | 7 | 0
